# Source: PubChem BioAssay
# The source made the active and inactive calls.
# Legend:
# [1] = A549 cell viability effects, profiling panel, calcein-AM fluorescence, 48 h, basal (AID 1162); conditions: higher = more signal
# [2] = adipocyte viability effects, profiling panel, cell-based, 3T3-L1 adipocytes, calcein-AM fluorescence, 48 h, basal (AID 1163); conditions: 3T3-L1 adipocytes viability, higher = more signal
# [3] = HepG2 cell viability effects, profiling panel, calcein-AM fluorescence, 48 h, basal (AID 1164); conditions: higher = more signal
# [4] = MM1S cell viability effects, profiling panel, calcein-AM fluorescence, 48 h, basal (AID 1165); conditions: higher = more signal;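 also: viability of MM1S multiple myeloma cells under basal unstimulated conditions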
# [5] = basal RPMI8226 viability, no added stimulus, profiling panel, cell-based, calcein-AM fluorescence, 48 h, PK04 Diversity Set (AID 1166); conditions: RPMI8226 myeloma viability, higher = more signal;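 also: cells grown under basal conditions without added stimulus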
# [6] = basal HepG2 mitochondrial membrane potential changes, profiling panel, cell-based, JC-1 fluorescence, 24 h, 100 nL compound (AID 1167); conditions: higher = more signal
# [7] = basal 3T3-L1 adipocyte mitochondrial potential changes, profiling panel, cell-based, JC-1 fluorescence, 3T3-L1 adipocytes, 24 h, 100 nL compound (AID 1168); conditions: JC-1 mitochondrial fluorescence, higher = more signal, called active from +8 up or from −8 down
# [8] = basal RPMI8226 mitochondrial membrane potential changes, profiling panel, cell-based, JC-1 fluorescence, 24 h, 100 nL compound (AID 1169); conditions: RPMI8226 myeloma, JC-1 mitochondrial potential fluorescence, higher = more signal
# [9] = basal MM1S mitochondrial membrane potential changes, profiling panel, cell-based, JC-1 fluorescence, 24 h, 100 nL compound (AID 1170); conditions: higher = more signal
# [10] = A549 lung cancer cell viability effects, profiling panel, resazurin fluorescence, 24 h, PK04 Diversity Set (AID 1171); conditions: higher = more signal, called active from +8 up or from −8 down
# Also: test concentration not given here.
SMILES,z-score [1],z-score [2],z-score [3],z-score [4],z-score [5],z-score [6],z-score [7],z-score [8],z-score [9],z-score [10]
CC(C)NC(=O)[C@@]1(c2ccc([N+](=O)[O-])cc2)CC(=O)N(CC23CC4CC(CC(C4)C2)C3)[C@@H]1c1ccc(CO)cc1I,-1.58,0.58,-4.89,-3.8,-4.29,0.421,0.402 (inactive),-0.929,-2.08,-3.65 (inactive)
COC(=O)C1=C(C)[C@@H](O)[C@@H](C)[C@H](c2c(OC)c(OC)c(C)c(OC)c2OC)O1,-0.501,-0.63,0.287,0.631,-0.976,-0.206,0.657 (inactive),0.267,-0.722,-0.345 (inactive)
O=C1[C@H]2[C@H]3[C@H](O)[C@H](O)CC(=NOCc4ccccc4)[C@@H]3CC[C@H]2C(=O)N1C1CCCCC1,-0.128,-1.08,-0.622,-0.615,0.0958,-1.19,-0.652 (inactive),0.886,-0.101,0.36 (inactive)
COc1ccc(COC(=O)NN=C2C[C@@H](O)[C@@H](O)[C@@H]3[C@@H]4C(=O)N(c5ccc(F)cc5F)C(=O)[C@@H]4CC[C@@H]23)cc1,-0.102,0.257,-0.987,-0.738,-0.952,0.556,0.301 (inactive),-0.195,0.627,0.909 (inactive)
COC(=O)[C@@]1(Cc2ccccc2)[C@H]2c3cc(C(=O)N4CCCC4)n(Cc4ccccn4)c3C[C@H]2CN1C(=O)c1ccccc1,-0.935,1.91,-0.924,-0.0789,-1.72,1.06,0.339 (inactive),-0.16,0.333,-1.53 (inactive)
CC(=O)O[C@H]1C2=C(C(=O)[C@@H]3O[C@@H]31)[C@H]1C(C)O[C@@H]2[C@@]23C(=O)[C@@H]4O[C@@H]4[C@@H](O)C2=CO[C@H](C)[C@@H]13 (stereo not given in full),-0.192,-0.392,-1.54,-3,-2.64,-1.92,-0.78 (inactive),0.151,-1.05,0.4 (inactive)
CCCCCN1CC=CC23O[C@@H]4C=CCOC(=O)[C@@H]4[C@H]2C(=O)N(CCCCCCO)[C@@H]3C1=O (stereo not given in full),-0.262,-0.0159,0.63,1.04,-0.534,-0.429,-0.574 (inactive),-0.343,-0.414,0.444 (inactive)
CCOC(=O)C1=CC[C@H]2C(=O)N(CC)C(=O)[C@@H]12,-0.148,0.0888,-0.622,-0.0999,0.0317,-0.342,-0.362 (inactive),0.0877,-0.517,1.17 (inactive)
NCCCCCNC(=O)[C@@H]1C[C@@H]2C(=O)N3CCC[C@H]3C(=O)N2[C@@H]1c1cccc(OCCO)c1,-0.323,0.571,-0.168,0.0689,0.0959,-1.5,-0.812 (inactive),0.167,0.543,0.142 (inactive)
CCCNC(=O)OC[C@H]1O[C@H](CCON=C2[C@H]3CCn4c(=O)n(-c5ccccc5)c(=O)n4[C@H]3[C@H](O)[C@@H]3O[C@H]23)C=C[C@@H]1Oc1ccc(OC)cc1,-0.343,-0.414,-0.555,-1.83,-1.44,-0.25,-0.567 (inactive),-0.7,-0.75,-1.2 (inactive)
C[C@H]1CC[C@@H](C(=O)O)N[C@@H]1c1ccc(C#CCN(C)C)cc1,0.683,0.398,0.777,0.601,-0.338,0.984,0.461 (inactive),-0.562,0.921,0.413 (inactive)
O=C1C[C@@H](O)[C@@H](O)[C@@H]2[C@@H]3C(=O)N(C4CCCCC4)C(=O)[C@@H]3CC[C@H]12,0.18,0.0589,0.0702,-0.148,-0.189,-0.401,-0.364 (inactive),0.0892,-0.354,0.386 (inactive)
CC(C)NC(=O)[C@@H]1c2ccccc2C(=O)N(CC23CC4CC(CC(C4)C2)C3)[C@H]1c1ccc(CO)cc1,1.39,0.885,1.29,-0.0705,0.301,1.83,-0.459 (inactive),0.433,-0.624,1.18 (inactive)
CC(C)CON=C1C[C@@H](O)[C@@H](O)[C@@H]2[C@@H]3C(=O)N(Cc4ccccc4)C(=O)[C@@H]3CC[C@@H]12,-0.785,0.449,-0.946,0.479,-0.129,0.173,-0.272 (inactive),-0.313,-0.659,0.676 (inactive)
COCCOC(=O)N1C(=O)[C@@]2(c3cc(C#CC4(O)CCCCCC4)ccc31)[C@H](C(=O)N1CCN(c3ncccn3)CC1)[C@H]1C(=O)O[C@H](c3ccccc3)[C@H](c3ccccc3)N1[C@@H]2c1ccc(OCCO)cc1,0.514,1.48,-0.118,0.0759,-1.9,-0.866,-0.224 (inactive),-0.479,-0.653,-0.49 (inactive)
COC(=O)[C@@H]1N=C(c2ccc(OCCCO)cc2)O[C@@H]1c1ccccc1N=[N+]=[N-],0.377,0.557,0.134,-1.58,-1.56,-0.682,0.761 (inactive),-0.287,-0.218,0.4 (inactive)
CC(C)NC(=O)[C@@]1(C)c2ccccc2C(=O)N(Cc2cc(F)cc(C(F)(F)F)c2)[C@H]1c1ccc(CO)cc1,0.0549,-0.866,-0.135,-0.0517,0.223,0.863,-0.327 (inactive),0.102,-0.542,0.166 (inactive)
COc1ccc(-c2nc3c(c4c2C[C@H](C)OC4)CN(CCC(C)C)CC3)cc1,0.537,-0.49,0.443,0.508,-0.234,1.7,-0.613 (inactive),0.0911,-0.685,-0.0598 (inactive)
COCCOC(=O)N1C(=O)[C@@]2(c3ccccc31)[C@H](C(N)=O)[C@H]1C(=O)O[C@H](c3ccccc3)[C@H](c3ccccc3)N1[C@@H]2c1ccccc1OCCO,-0.421,1.59,-1.42,-3.2,-4.53,-0.728,0.633 (inactive),-1.1,-0.0748,-1.54 (inactive)
O=C1[C@H]2[C@H]3[C@H](O)[C@H](O)CC(=NOCc4ccccc4)[C@@H]3CC[C@H]2C(=O)N1Cc1ccccc1,-0.618,-0.176,-0.851,0.188,-0.16,-0.169,-0.399 (inactive),-0.164,-0.926,1.59 (inactive)
CCOC(=O)NN=C1C[C@@H](O)[C@@H](O)[C@@H]2[C@@H]3C(=O)N(C4CCCCC4)C(=O)[C@@H]3CC[C@@H]12,-0.117,-0.091,-0.281,0.0416,-0.771,-0.426,-0.61 (inactive),-0.0516,0.134,-0.361 (inactive)
O=C1C[C@@H](O)[C@@H](O)[C@@H]2[C@@H]3C(=O)N(Cc4ccc5c(c4)OCO5)C(=O)[C@@H]3CC[C@@H]12,0.254,0.797,0.0538,0.339,-0.205,-0.32,-0.409 (inactive),-0.893,0.358,-0.14 (inactive)
CC(CCN1CCCCc2nc(C)c(C)cc21)=NOC(C)CN1CCCCc2nc(C)c(C)cc21 (stereo not given),-0.282,-0.0335,-1.12,-2.33,-0.696,3.61,-1.2 (inactive),0.308,-0.16,0.661 (inactive)
